Assay results taken from paper PMC7826789 (International Journal of Molecular Sciences, 2021).

system: DDR1

| Compound | Kinases covered |
| --- | --- |
| CCN1CCN(Cc2ccc(C(=O)Nc3ccc(C)c(Oc4ccc5c(c4)CC(=O)N5)c3)cc2C(F)(F)F)CC1.Cl.Cl [DDR1-IN-1] | DDR1 |
| Cc1ccc(-n2nc(C(C)(C)C)cc2NC(=O)Nc2ccc(OCCN3CCOCC3)cc2)cc1 [BIRB0876BS] | DDR1 |
| Cc1cn(-c2cc(NC(=O)c3ccc4c(c3)CN(c3cncnc3)C[C@@H]4C)cc(C(F)(F)F)c2)cn1 [D2202-1] | DDR1 |
| O=C(Nc1ccccc1)Nc1cccc(Oc2ccc3nccn3n2)c1 [TPKI-39] | DDR1 |

system: DYRK1A

| Compound | Kinases covered |
| --- | --- |
| CCCNC(=O)c1ccc(Nc2ncc(C(F)(F)F)c(Nc3ccccc3C(C)=O)n2)c(Br)c1 [BI00801818] | DYRK1A |
| CCC(NN(C)C)=C1C(=O)Nc2ccc(C(C)=O)cc21 [BI00036838] | DYRK1A |
| COC[C@@H](C)N[C@H]1CC[C@H](Nc2cc(-c3cccc(NCC4(C#N)CCOCC4)n3)c(Cl)cn2)CC1 [NVP-2] | DYRK1A |
